The values that follow come from PubChem BioAssay (NCI).

Holding throughout (experiment): NCI-60 one-dose screen, 48 h (100 = growth as untreated, 0 = no growth, -100 = all killed)
Details in all cases: 10 µM

In assay [1] the test system is K-562 leukemia.
Assay [2] deals with MALME-3M melanoma.
Assay [3] concerns MDA-MB-231 breast.
Assay [4] has as its system RXF 393 renal.
In assay [5] the test system is SF-268 CNS.
Assay [6] has as its system SF-295 CNS.
Assay [7] relates to SF-539 CNS.
Assay [8] concerns UACC-257 melanoma.
The test system of assay [9] is M14 melanoma.
For assay [10], the system named is HCT-15 colon.
Assay [11] concerns HT29 colon.
For assay [12], the system named is SNB-75 CNS.
For assay [13], the system named is SNB-19 CNS.
Assay [14] concerns U251 CNS.
The subject of assay [15] is PC-3 prostate.
For assay [16], the system named is SK-MEL-5 melanoma.
Assay [17] has as its system UACC-62 melanoma.
Assay [18] concerns LOX IMVI melanoma.
Assay [19] deals with SK-MEL-28 melanoma.
Assay [20] concerns SK-MEL-2 melanoma.

This is part of a sample that, as a whole, favours compounds with a hit. Of some 83,000 tested, about 20% had one in any assay.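 How to read the values: 0–100, growth inhibition (40 = 60% inhibited); 0, no net growth; -100 to 0, cell death (-40 = 40% of starting cells died; -100 = all dead).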 A number with no mark means an inactive call. The source made the active and inactive calls. How the source made its calls: active means growth percent below 10; inactive means the rest.

Consider `CC/C(=C(/c1ccc(OCCN(C)C)cc1)c1ccc(OC(=O)CCCCC(=O)c2c(C)[nH]c(/C=C3\N=C(c4ccc[nH]4)C=C3OC)c2C)cc1)c1ccccc1`, for which the growth in assay [1] is 7.12% (active); in assay [2] it was 39.5%; in assay [3] it was -17.5% (active); in assay [4], 37.2%; in [5], 51.5%; in assay [6] it was 72.6%. Moreover, the growth in [7] is 78.6%; in assay [8], 90.1%; in assay [9], -1.63% (active); in assay [10], 27.1%; in assay [11], 14.3%; in assay [12] it was 42.3%. The growth was 91.8% in [13]; 43.5% in assay [14]; 42.3% in [15]; 36.4% in assay [16]; 75.1% in [17]; 14% in assay [18]. The growth is 85.6% in [19] and 69% in assay [20].

`O=S(=O)(Nc1ccccn1)c1ccc(N=Nc2ccc(O)c3ncccc23)cc1`: the growth is 6.51% (active) in assay [1]; -19.8% (active) in assay [2]; -2.1% (active) in assay [3]; 27.1% in assay [4]; 25% in assay [5]; 6.2% (active) in assay [6]. The growth was 10.8% in assay [7]; -23.5% (active) in assay [8]; 11.8% in assay [9]; 14.5% in [10]; 79.5% in assay [11]; -6.04% (active) in assay [12]. For the same compound, the growth is 12% in assay [13]; 0.16% (active) in assay [14]; -5.46% (active) in assay [15]; -4.96% (active) in [16]; -4.64% (active) in assay [17]; 13.7% in assay [18]. Moreover, the figures for the growth in assay [19] and in assay [20] were 33.9% and -30.1% (active), respectively.

As to `Cc1ccc(N=Nc2c(N)nc(N)[nH]c2=O)cc1C`, the growth was 90.9% in [1]; 89.9% in assay [2]; 117% in assay [3]; 110% in assay [4]; 111% in [5]; 112% in [6]. The growth in assay [7] is 102%; in assay [8], 107%; in assay [9], 97.2%; in [10], 103%; in [11], 93%; in assay [12] it was 104%. The growth in assay [13] was 110%; in assay [14], 103%; in assay [15], 95.7%; in assay [16] it was 101%; in [17] it was 109%; in [18], 96%. In addition, the growth in [19] is 115%; in assay [20], 100%.

`Cc1cc(=O)[nH]c(N/N=C/c2ccccc2O)n1`: the growth in assay [1] was 59.9%; in assay [2], 35.1%; in assay [3] it was 76.6%; in assay [4], 90%; in assay [5] it was 39.1%; in [6] it was 43.2%. Besides, the growth in assay [7] was 96.8%; in assay [8] it was 88%; in assay [9] it was 29.9%; in [10] it was 40.7%; in assay [11], 46.1%; in assay [12] it was 89%. In addition, the growth in assay [13] is 76.9%; in assay [14], 45.9%; in [15] it was 67.4%; in assay [16] it was 90.8%; in assay [17], 92.3%; in [18] it was 59.5%. Besides, the growth in assay [19] is 86.3%; in [20], 73.9%.

As to `Fc1ccc2nc(-c3nc(-c4ccccc4)n4ccccc34)[nH]c2c1`, the growth is 8.58% (active) in assay [1]; -57.7% (active) in assay [2]; -3.47% (active) in [3]; -25.7% (active) in assay [4]; -38.6% (active) in assay [5]; -28% (active) in [6]. Besides, the growth is 27.3% in assay [7]; -17.4% (active) in [8]; 27.7% in assay [9]; 20.4% in assay [10]; -52.6% (active) in assay [11]; -44.1% (active) in assay [12]. The growth in [13] was -36.5% (active); in assay [14] it was -67% (active); in [15], -71% (active); in [16] it was 4% (active); in assay [17], 3.95% (active); in assay [18] it was 15.2%. Further, the growth in assay [19] is -9.19% (active); in [20], -30.3% (active).

Turning to `CCOC(=O)N1C/C(=C/c2ccc(F)cc2)C(=O)/C(=C/c2ccc(F)cc2)C1`, the growth was 3.36% (active) in [1]; -36.8% (active) in assay [2]; -2.86% (active) in assay [3]; -83.4% (active) in assay [4]; -12% (active) in assay [5]; -22% (active) in [6]. Also, the growth in assay [7] was 3.86% (active); in assay [8] it was -14.7% (active); in [9], -69% (active); in [10] it was -63.4% (active); in assay [11], -58.8% (active); in [12] it was 56.8%. Further, the growth in assay [13] is 39.6%; in assay [14] it was -65.6% (active); in assay [15], -25.3% (active); in assay [16], -59.7% (active); in assay [17] it was -56.8% (active); in assay [18], -84.5% (active). Besides, the results for the growth in assay [19] and in assay [20] were -37.4% (active) and 21.7%, respectively.

As for `CC(=O)CSC(C)=O`, the growth in assay [1] is 106%; in assay [2], 89.6%; in [3] it was 99.7%; in [4], 109%; in assay [5], 105%; in assay [6], 91.8%. In addition, the growth in assay [7] was 95.2%; in assay [8] it was 100%; in [9], 103%; in assay [10], 103%; in assay [11], 105%; in assay [12], 84.3%. In addition, the growth is 100% in assay [13]; 98% in assay [14]; 86.6% in [15]; 98.9% in [16]; 107% in assay [17]; 101% in assay [18]. In addition, the growth in [19] is 95.6%; in [20], 116%.

As for `CCN1Cc2c(/C=C/c3ccccc3)nc3ccc(OC)cc3c2N(c2cccc(Cl)c2)C1`, the growth is 51.1% in assay [1]; 95.9% in [2]; 74% in assay [3]; 107% in [4]; 102% in [5]; 92.8% in [6]. Moreover, the growth in assay [7] is 75.1%; in [8] it was 41.5%; in assay [9], 78.4%; in [10], 57.8%; in [11], 64.2%; in assay [12], 63.6%. The growth in assay [13] was 93.3%; in assay [14] it was 76%; in assay [15] it was 20.2%; in assay [16], 20.6%; in assay [17] it was 52.3%; in [18], 73%. Besides, the growth in [19] was 95.9%; in assay [20] it was 77.5%.
